# USP28 block – inhibitors of human USP28 deubiquitinase; AID 1645857, 2021; 47,000 tested, 3% active; purified USP28, Ub-rhodamine cleavage fluorescence, 30 min; Ubiquitin carboxyl-terminal hydrolase 28 (Homo sapiens), Q96RU2; inhibition, % at 25 µM
# OTUD3 block – inhibitors of human OTUD3 deubiquitinase; OTU domain-containing protein 3 (Homo sapiens), Q5T2D3; purified OTUD3, Ub-rhodamine fluorescence, 2 h; inhibition, % at 25 µM; 47,000 tested, 0.7% active; AID 1645858, 2021
# Target sequence (Q5T2D3 whole entry, looked up, the tested form may be a part): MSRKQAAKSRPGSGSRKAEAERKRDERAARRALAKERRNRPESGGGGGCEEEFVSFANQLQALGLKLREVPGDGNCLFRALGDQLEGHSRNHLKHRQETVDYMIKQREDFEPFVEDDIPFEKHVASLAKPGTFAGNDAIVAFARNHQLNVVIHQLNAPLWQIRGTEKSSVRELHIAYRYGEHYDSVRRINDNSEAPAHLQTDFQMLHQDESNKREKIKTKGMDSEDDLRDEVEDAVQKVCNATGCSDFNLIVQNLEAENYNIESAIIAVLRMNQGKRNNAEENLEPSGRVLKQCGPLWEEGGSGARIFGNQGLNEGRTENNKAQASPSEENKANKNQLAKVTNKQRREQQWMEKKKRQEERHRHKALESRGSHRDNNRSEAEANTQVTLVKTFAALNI
# USP8 inh – inhibitors of human USP8 deubiquitinase; Ubiquitin carboxyl-terminal hydrolase 8 (Homo sapiens), P40818; purified USP8, Ub-rhodamine cleavage fluorescence, 30 min; inhibition, % at 20 µM; 47,000 tested, 4.2% active; AID 1645853, 2021
# USP17 inh – inhibitors of human USP17 deubiquitinase; Ubiquitin carboxyl-terminal hydrolase 17-like protein 5 (Homo sapiens), A8MUK1; purified USP17, Ub-rhodamine cleavage fluorescence, 3 h; inhibition, % at 50 µM; 47,000 tested, 6.5% active; AID 1645855, 2021
# USP30 inh – inhibitors of human USP30 deubiquitinase. Ubiquitin carboxyl-terminal hydrolase 30 (Homo sapiens), Q70CQ3. purified USP30, Ub-rhodamine cleavage fluorescence. inhibition, % at 25 µM. 47,000 tested, 5.3% active. AID 1645860, 2021
# Active calls of the source: *; i = inactive; . = no result given. Only some compounds are listed: those with a hit (about 13% of all), similar ones and a draw of the others. No stated cut-off is given here; in the data, active means inhibition above about 30%; inactive means the rest.
SMILES,USP28 block,OTUD3 block,USP8 inh,USP17 inh,USP30 inh
Cc1noc(C)c1S(=O)(=O)Nc1ccc(C(=O)Nc2ccc3c(c2)OCCO3)cc1,85*,0,8,13,0
Cc1ccc(C)c(-c2nc(CSc3nc4c(=O)[nH]c(C)nc4n3C)c(C)o2)c1,2,5,1,10,5
Cc1nnc(NC(=O)C(=O)c2cc(C)n(-c3ccc(Cl)cc3)c2C)s1,25,7,41*,43*,-42
CCOc1cc2[nH]c(=O)n(Cc3cccnc3)c(=O)c2cc1OCC,7,11,22,17,33*
CSCC[C@H](NC(=O)c1ccc(NC(C)=O)cc1)c1nnc2ccccn12,3,-8,0,-2,-1
O=C(Cn1cnc(S(=O)(=O)N2CCOCC2)c1)Nc1ccc2c(c1)OCO2,-7,0,17,5,1
O=C(NCCN1CCOCC1)C1CCN(S(=O)(=O)c2ccc(Cl)cc2)CC1,6,10,23,14,35*
O=C(Nc1cc(=O)[nH]c2nc(COc3ccccc3)nn12)c1ccccc1,-157,-6,-11,-104,i
O=c1oc2ccccc2cc1-c1nc(-c2ccc(Oc3ccccc3)cc2)cs1,36*,-29,53*,42*,-127
Cc1occc1-c1nnc(SC(C)C(=O)Nc2ccccc2)o1 (configuration not stated),0,-3,0,-3,0
O=C(c1nnn(-c2ccc(Cl)cc2)c1-c1cccnc1)N1CCc2ccccc2C1,8,11,6,.,17
O=C(Cn1c(=O)n(CC2CCC(C(=O)NC3CCCC3)CC2)c(=O)c2ccccc21)NCc1ccco1 (configuration not stated),50*,58*,-15,54*,39*
Clc1cccc(COc2ccc(-n3cnnn3)cc2)c1,49*,6,13,12,18
Cc1nc(-c2cnccn2)n(CC(=O)Nc2cccc(C#N)c2)c(=O)c1C,0,-3,1,-1,3
CC(NC(=O)Cc1ccccc1F)C(=O)Nc1nc2ccccc2[nH]1 (configuration not stated),7,15,15,7,13
CNc1nccc(N2CCC(CC(=O)NC3CCCC3)CC2)n1,-4,6,-8,2,-3
Brc1ccc(Nc2nc(-c3ccccn3)nc3ccccc23)cc1,93*,51*,93*,52*,90*
O=C(CCc1ccc(S(=O)(=O)N2CCOCC2)cc1)OCC(=O)c1ccc(-c2ccccc2)cc1,15,11,31*,25,31*
O=C(c1ccc(S(=O)(=O)N2CCCCC2)cc1)c1nnc(-c2ccc(Cl)cc2)o1,11,14,8,0,30*
COc1ccc(CCNC(=O)Cn2c(-c3cscn3)nc3ccccc32)cc1,5,6,10,2,8
Cc1c(S(=O)(=O)Nc2cccc(F)c2)cc(C(=O)N2CCCCC2)n1C,7,0,8,7,14
COC(=O)c1ccc2c(=O)n(CCCCCC(=O)NCCc3ccccc3Cl)c(=O)[nH]c2c1,-15,-2,43*,0,-2
CC(NC(=O)CSc1nnc2n(-c3ccccc3)c(=O)c3ccccc3n12)c1ccccc1 (configuration not stated),10,8,36*,12,48*
Cc1cccc(-n2cnc(C(=O)NCc3ccc(F)cc3)c2)n1,29,8,34*,83*,35*
COCCN1C[C@@H](C)[C@@]2(COCCN(C(=O)c3ccoc3)C2)C1,-49,-51,-43,-72,-199
SMILES,USP28 block,OTUD3 block,USP8 inh,USP17 inh,USP30 inh
CCc1cccc(C)c1NC(=O)CSc1nnc(COc2ccccc2)n1CC,1,0,0,-3,1
Cc1ccc(CNC(=O)Cn2c(=O)c3sccc3n(CC(=O)Nc3ccc4c(c3)OCCO4)c2=O)cc1,.,-8,7,60*,.
Cc1cccc(-c2nc(C(N)=O)c3[nH]c(=O)n(-c4ccccc4)c3n2)c1,-24,-23,75*,8,-76
CCOc1ncccc1C(=O)OCC(=O)c1ccc(C)c(C)c1,38*,3,-7,-6,-2
Cc1cc(F)ccc1NC(=O)Cc1nc(C)c(C(=O)NC2CC2)s1,-51,-51,-29,-19,-221
CCN(C)C(=O)c1cc(-c2cnc(-c3cccc(F)c3)nc2)cn1C,0,6,-14,-25,0
O=C(NCc1ccc(Cl)cc1)c1ccc(-c2ccc(F)cc2)o1,10,5,3,11,14
Cc1ccccc1NC(=O)Cn1cccc(-c2nc(-c3ccccc3)no2)c1=O,-34,-27,28,-11,-66
NS(=O)(=O)c1ccc(CCNC(=O)COC(=O)c2cc(-c3ccc(Cl)cc3)nc3ccccc23)cc1,37*,9,66*,30*,39*
COCc1cc(C)nc2sc3c(c12)N(C(C)=O)C(c1ccc(F)cc1)NC3=O (configuration not stated),-11,-15,-214,-20,-66
COc1ccc(Cl)cc1C(=O)Nc1cc(C)cc(C)n1,-15,-9,11,46*,9
CC(C)NS(=O)(=O)c1ccc(C(=O)Nc2ccc(-c3nc4ccccc4o3)cc2)cc1,-28,-14,-13,10,-150
Cc1ccccc1NC(=O)Cn1cccc(-c2nc(-c3ccc(F)cc3)no2)c1=O,-18,-7,2,-13,-32
O=C(Nc1cccc(F)c1)c1cnn(-c2ccccc2)c1C1CCNCC1,-3,-1,-108,-16,3
CC1(c2ccco2)NC(=O)N(CC(=O)Nc2ccc(N3CCCCCC3)cc2)C1=O (configuration not stated),0,-3,21,44*,-7
COc1ccc(OC)c(CCNC(=O)c2ccc3c(=O)n4c(nc3c2)CCCC4)c1,14,13,0,12,17
Cc1ccc(C(C)C)c(Oc2ccc(C(=O)NC(C)c3ccccc3)cc2)c1 (configuration not stated),0,-11,-2,-6,-5
O=C(O)c1ccccc1C(=O)N1CCC(c2nc(-c3cccnc3)no2)CC1,4,1,8,7,13
O=C(NC1CC1)c1nc(-c2ccc3[nH]ccc3c2)no1,9,6,0,6,16
O=C1N(Cc2ccc(F)cc2)CCN1c1ccc(C(F)(F)F)cn1,65*,18,1,4,23
COc1cc(N)c(Cl)cc1C(=O)OCC(=O)N1CCCC1,5,11,7,11,6
Fc1ccc(Oc2nc(CN3CCOCC3)nc3sc4c(c23)CCCC4)c(Cl)c1,58*,-9,-3,4,-28
